The results in this text go back to PubChem BioAssay.

Active and inactive are the calls of the source.

Experiment [1] in a line: binders of probe aFSTL3 on microarray, primary screen, stem cell growth factor project, biochemical, small-molecule microarray, fluorescence 635/667 (AID 1064).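 Note: measures binding of the biotinylated anti-FSTL3 antibody to printed compounds.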 The note with it: higher = more signal.
Experiment [2] in a line: binders from COS7 lysate, DM2A8 probe, primary screen, torsin A project, cell lysate, small-molecule microarray, fluorescence 635/667 (AID 1065). The note with it: higher = more signal, COS7 lysate expressing mutant human TOR1A.
Experiment [3] in a line: binders of probe aFGF2 on microarray, primary screen, stem cell growth factor project, biochemical, small-molecule microarray, fluorescence 635/667 (AID 1067).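 Note: measures binding of biotinylated aFGF2 protein to printed compounds on slides; z-score merges feature fluorescence and signal-to-noise across triplicate slides.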 The note with it: higher = more signal.
Experiment [4] can be described thus: binders of probe aFGF10 on microarray, primary screen, stem cell growth factor project, biochemical, small-molecule microarray, fluorescence 635/667 (AID 1071).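 Note: score merges 667 nm spot intensity and signal to noise from triplicate slides.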 The conditions noted are these: higher = more signal.
Experiment [5] has as its target Neurogenic locus notch homolog protein 2 (Homo sapiens) (UniProt Q04721). Nature of the experiment: Notch2 binders on small-molecule microarrays, primary screen, biochemical, small-molecule microarray, 635 nm fluorescence, stem cell growth factors (AID 1073). The note with it: Notch2 binding, higher = more signal.
The target of experiment [6] is Pro-neuregulin-1, membrane-bound isoform (Homo sapiens) (UniProt Q02297). Nature of the experiment: NRG1 binders on small-molecule microarrays, primary screen, psychiatric disease protein project, biochemical, small-molecule microarray, fluorescence 635/667 (AID 1075).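 Note: score combines 667 nm spot fluorescence with signal to noise.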 The conditions noted are these: NRG1 binding, 635 nm fluorescence, higher = more signal.
The test system of experiment [7] is Neuregulin-1 EGF-like domain. Put plainly: binders of neuregulin-1 EGF-like domain, primary screen, biochemical, small-molecule microarray, 635 nm fluorescence (AID 1081).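 Note: binding of the protein to compounds printed on small-molecule microarray slides.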 The note with it: small-molecule microarray binding, higher = more signal.
Experiment [8] is described as follows: FRG1 promoter luciferase signal modulators, primary screen, FRG1 inhibition for FSHD, cell-based, C2C12 myotubes, firefly/Renilla luciferase, luminescence (AID 1084). The conditions noted are these: higher = more signal, called active from +8 up or from −8 down.
Experiment [9] is described as follows: binders of probe aFST on microarray, primary screen, stem cell growth factor project, biochemical, small-molecule microarray, fluorescence 635/667 (AID 1086).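 Note: score merges 667 nm fluorescence with signal-to-noise of each printed compound spot.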 The conditions noted are these: higher = more signal.
The nature of experiment [10]: binders of probe aHhip on microarray, primary screen, stem cell growth factor project, biochemical, small-molecule microarray, fluorescence 635/667 (AID 1087).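 Note: score merges spot fluorescence at 667nm with spot signal to noise ratio.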 The conditions noted are these: higher = more signal.

Chain of Pro-neuregulin-1, membrane-bound isoform (Homo sapiens) (Q02297 whole entry, looked up, the tested form may be a part, canonical isoform): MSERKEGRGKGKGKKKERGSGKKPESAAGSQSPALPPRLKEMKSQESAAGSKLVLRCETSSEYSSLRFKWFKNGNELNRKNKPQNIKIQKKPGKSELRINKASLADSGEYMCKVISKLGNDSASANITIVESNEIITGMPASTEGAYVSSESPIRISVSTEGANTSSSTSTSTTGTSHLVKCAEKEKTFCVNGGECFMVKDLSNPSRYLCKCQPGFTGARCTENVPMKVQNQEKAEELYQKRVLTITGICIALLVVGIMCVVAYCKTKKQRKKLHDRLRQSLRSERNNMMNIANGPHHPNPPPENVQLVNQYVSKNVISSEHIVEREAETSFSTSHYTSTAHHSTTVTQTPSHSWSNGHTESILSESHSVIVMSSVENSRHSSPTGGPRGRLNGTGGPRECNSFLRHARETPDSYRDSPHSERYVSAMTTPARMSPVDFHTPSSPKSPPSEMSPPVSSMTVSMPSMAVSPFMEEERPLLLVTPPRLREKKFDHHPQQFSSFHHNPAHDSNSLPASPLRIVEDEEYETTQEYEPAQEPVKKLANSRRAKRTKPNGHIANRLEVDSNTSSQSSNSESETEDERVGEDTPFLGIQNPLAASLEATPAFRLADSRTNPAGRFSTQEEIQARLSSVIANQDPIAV
Chain of Neurogenic locus notch homolog protein 2 (Homo sapiens) (Q04721 whole entry, looked up, canonical isoform): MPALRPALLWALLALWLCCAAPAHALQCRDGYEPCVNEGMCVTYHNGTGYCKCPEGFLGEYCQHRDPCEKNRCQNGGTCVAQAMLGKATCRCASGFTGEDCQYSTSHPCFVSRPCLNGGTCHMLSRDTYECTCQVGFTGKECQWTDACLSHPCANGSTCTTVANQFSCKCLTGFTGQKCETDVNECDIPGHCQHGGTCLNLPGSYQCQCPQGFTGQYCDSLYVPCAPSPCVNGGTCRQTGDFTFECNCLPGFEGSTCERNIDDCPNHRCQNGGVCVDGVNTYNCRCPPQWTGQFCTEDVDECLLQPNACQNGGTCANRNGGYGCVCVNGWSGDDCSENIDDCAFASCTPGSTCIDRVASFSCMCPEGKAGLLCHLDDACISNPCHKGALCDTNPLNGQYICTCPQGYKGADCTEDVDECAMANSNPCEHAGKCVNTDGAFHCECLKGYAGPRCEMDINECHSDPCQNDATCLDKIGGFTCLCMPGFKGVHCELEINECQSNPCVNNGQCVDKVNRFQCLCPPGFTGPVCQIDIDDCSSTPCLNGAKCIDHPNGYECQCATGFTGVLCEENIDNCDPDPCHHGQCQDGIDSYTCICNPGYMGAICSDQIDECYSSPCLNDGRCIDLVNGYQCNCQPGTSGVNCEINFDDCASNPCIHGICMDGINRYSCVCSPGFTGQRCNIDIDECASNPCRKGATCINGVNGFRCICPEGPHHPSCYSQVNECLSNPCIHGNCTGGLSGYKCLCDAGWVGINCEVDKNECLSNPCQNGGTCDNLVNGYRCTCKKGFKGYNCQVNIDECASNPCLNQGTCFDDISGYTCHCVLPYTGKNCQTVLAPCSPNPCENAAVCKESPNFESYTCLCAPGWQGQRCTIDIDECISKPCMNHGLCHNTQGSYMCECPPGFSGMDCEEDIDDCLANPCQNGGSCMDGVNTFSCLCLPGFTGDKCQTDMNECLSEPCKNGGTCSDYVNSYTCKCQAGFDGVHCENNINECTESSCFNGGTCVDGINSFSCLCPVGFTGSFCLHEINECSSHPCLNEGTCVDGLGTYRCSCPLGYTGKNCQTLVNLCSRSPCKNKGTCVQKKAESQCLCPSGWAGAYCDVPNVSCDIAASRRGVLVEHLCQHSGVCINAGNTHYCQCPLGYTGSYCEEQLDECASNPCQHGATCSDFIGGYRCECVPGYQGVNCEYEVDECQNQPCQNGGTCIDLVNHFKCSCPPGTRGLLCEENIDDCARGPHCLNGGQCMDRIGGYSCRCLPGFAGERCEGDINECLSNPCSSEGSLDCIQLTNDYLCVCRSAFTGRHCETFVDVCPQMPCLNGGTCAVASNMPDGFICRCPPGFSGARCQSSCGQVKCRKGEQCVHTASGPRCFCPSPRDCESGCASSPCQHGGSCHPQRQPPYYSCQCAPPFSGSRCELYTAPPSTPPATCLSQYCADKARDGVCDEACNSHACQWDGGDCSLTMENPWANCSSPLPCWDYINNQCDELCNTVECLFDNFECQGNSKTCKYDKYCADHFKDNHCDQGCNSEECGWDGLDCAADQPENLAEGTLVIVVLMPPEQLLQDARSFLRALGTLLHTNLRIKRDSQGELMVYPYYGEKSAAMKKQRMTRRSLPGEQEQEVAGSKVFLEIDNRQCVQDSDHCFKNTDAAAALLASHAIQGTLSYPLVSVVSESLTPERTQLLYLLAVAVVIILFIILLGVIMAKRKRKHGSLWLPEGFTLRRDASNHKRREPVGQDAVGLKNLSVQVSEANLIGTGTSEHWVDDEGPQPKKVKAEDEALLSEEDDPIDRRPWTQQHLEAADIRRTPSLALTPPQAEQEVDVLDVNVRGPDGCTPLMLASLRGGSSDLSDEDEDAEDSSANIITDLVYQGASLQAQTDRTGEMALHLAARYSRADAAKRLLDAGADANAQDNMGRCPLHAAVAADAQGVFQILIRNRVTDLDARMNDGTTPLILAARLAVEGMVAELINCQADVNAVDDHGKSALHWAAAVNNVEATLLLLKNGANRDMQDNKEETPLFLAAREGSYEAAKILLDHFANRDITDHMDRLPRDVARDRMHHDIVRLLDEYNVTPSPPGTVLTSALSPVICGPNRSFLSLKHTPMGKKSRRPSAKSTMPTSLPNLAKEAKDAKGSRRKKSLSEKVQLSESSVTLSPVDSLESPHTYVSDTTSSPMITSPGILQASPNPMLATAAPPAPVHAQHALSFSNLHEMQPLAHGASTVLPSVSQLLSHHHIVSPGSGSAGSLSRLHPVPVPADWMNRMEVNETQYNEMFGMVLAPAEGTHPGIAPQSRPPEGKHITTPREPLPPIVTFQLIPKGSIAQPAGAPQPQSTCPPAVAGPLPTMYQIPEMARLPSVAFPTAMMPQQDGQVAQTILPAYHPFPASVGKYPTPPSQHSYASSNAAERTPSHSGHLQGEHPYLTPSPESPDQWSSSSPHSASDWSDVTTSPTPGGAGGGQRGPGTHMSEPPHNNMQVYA

Regarding `CC(=O)Nc1ccc([C@H]2[C@H](C)CC[C@H]3C(=O)N4[C@@H](CC[C@@H](C)[C@@H]4c4ccc(NC(C)=O)cc4)C(=O)N32)cc1`, the composite z-score in experiment [1] was -0.508; in experiment [2] it was 0.482; in experiment [3], -0.1; in experiment [4] it was 0.908; in experiment [5], 0.68; in experiment [6] it was 0.566. The composite z-score in experiment [7] came to 1.1; in [9], 0.0863; in [10], 0.132. Besides, the z-score in experiment [8] was 0.103 (inactive).
On to `O=C1OCC=C[C@H]2OC34C=CCN(Cc5ccccc5)C(=O)[C@H]3N(CCCCCO)C(=O)[C@@H]4[C@@H]12` (stereo not given in full), for which the composite z-score in experiment [1] was 1.67; in experiment [2], -0.0288; in experiment [3], -0.187; in experiment [4], -0.179; in experiment [5] it was -1.38; in experiment [6], 1.13. In addition, the composite z-score was 0.631 in experiment [7], -0.594 in experiment [9] and -0.216 in experiment [10]. In [8], the z-score is 0.443 (inactive).
As to `C=C(COC)/C(=C/C[C@@H](OC(C)=O)c1cccc(OCCO)c1)c1cc(C(=O)OC)ccc1OC`, the composite z-score was 0.0462 in experiment [1]; 0.361 in experiment [2]; -0.103 in experiment [3]; 0.396 in [4]; -0.0821 in experiment [5]; -0.582 in [6]. For the same compound, the composite z-score stood at 0.597 in [7], 0.105 in experiment [9] and 0.0274 in [10]. The z-score in experiment [8] is -0.637 (inactive).
In the case of `COC(=O)[C@@]1(Cc2ccccc2)[C@H]2c3cc(C(=O)N4CCCC4)n(CCN4CNCC4=O)c3C[C@H]2CN1C(=O)c1ccccc1`, the composite z-score in experiment [1] is 0.243; in [2] it was 1.35; in experiment [3] it was 0.106; in experiment [4] it was 0.598; in experiment [5], 1.4; in experiment [6], 1.71. Also, the values for the composite z-score in experiment [7], in experiment [9] and in experiment [10] were 1.37, 0.604 and 0.209, respectively. Also, the z-score in experiment [8] is 1.41 (inactive).
Regarding `Cc1ccc(S[C@]2(C(=O)O)CC(=O)N(Cc3cc(C(F)(F)F)cc(C(F)(F)F)c3)[C@@H]2c2ccc(CO)cc2I)cc1`, the composite z-score in [1] was 0.793; in [2], 0.0039; in [3], -0.103; in experiment [4] it was 0.002; in experiment [5], -1.18; in experiment [6], 1.28. In addition, the composite z-score in [7] was 0.603; in [9], -0.292; in experiment [10], 0.0373. Also, the z-score in [8] is 0.419 (inactive).
Consider `COc1ccc([Si](C)(C)[C@@H]2[C@@H](CC(=O)N(CCO)Cc3ccccc3)O[C@]3(C(=O)N(Cc4cccc(N5CCC5=O)c4)c4ccccc43)[C@H]2C)cc1`, for which the composite z-score in experiment [1] is -0.113; in [2], 0.861; in experiment [3], -0.116; in [4], 0.434; in [5], 0.205; in [6], 0.712. Moreover, the results for the composite z-score in experiment [7], in experiment [9] and in experiment [10] were 1.13, 0.147 and 0.0373, respectively. In addition, the z-score in experiment [8] is -0.645 (inactive).
Turning to `C=CCC(OC(C)=O)[C@@H]1[C@@H](N(Cc2cccc3ccccc23)C(=O)c2ccc(C)cc2)c2cc(OCCCO)ccc2N1C(=O)c1ccc(-c2ccccc2)cc1` (stereo not given in full), the composite z-score is 0.115 in experiment [1]; 0.529 in experiment [2]; -0.0753 in [3]; 0.255 in experiment [4]; -0.169 in experiment [5]; 0.0808 in [6]. Further, the composite z-score in experiment [7] was -0.173; in experiment [9] it was 0.159; in experiment [10] it was -0.335. For the same compound, the z-score in experiment [8] was -2.1 (inactive).
In the case of `C=CCNC(=O)[C@H]1[C@@H]2C(=O)O[C@@H](c3ccccc3)[C@@H](c3ccccc3)N2[C@@H](c2ccccc2OCCO)[C@]12C(=O)N(C(=O)OCCOC)c1ccc(C#CCC(C(=O)OC)C(=O)OC)cc12`, the composite z-score is -0.257 in experiment [1]; 0.864 in experiment [2]; 0.0556 in experiment [3]; 0.408 in experiment [4]; 1.34 in experiment [5]; 1.47 in experiment [6]. Moreover, the composite z-score was 1.22 in [7], 0.336 in experiment [9] and 0.276 in [10]. Also, the z-score in experiment [8] was -0.678 (inactive).
As for `CCC(=O)[C@]12O[C@@]3([C@@H]4C(=O)OCC[C@@H]41)N(CC)C(C)=C(C(=O)OC)[C@@H](c1ccccc1)N3C2=O`, the composite z-score is 0.162 in experiment [1]; -0.337 in experiment [2]; -0.116 in experiment [3]; 0.0911 in experiment [4]; -0.925 in [5]; 0.0983 in experiment [6]. The results for the composite z-score in experiment [7], in [9] and in experiment [10] were 0.966, -0.255 and 0.176, respectively. The z-score in [8] is -0.13 (inactive).
Turning to `CCN1C(C)=C(C(=O)OC)[C@@H](c2ccccc2)N2C(=O)[C@@]3(C(=O)OC)O[C@@]12[C@@H]1C(=O)N(c2ccccc2)C(=O)[C@@H]13`, the composite z-score is -0.418 in [1]; 0.833 in [2]; -0.0924 in [3]; 0.877 in [4]; 1.14 in [5]; 0.75 in [6]. The composite z-score is 0.892 in experiment [7], 0.585 in [9] and 0.122 in experiment [10]. Moreover, the z-score in experiment [8] is -0.909 (inactive).
Turning to `C=CCN1C(=O)[C@@]2(Cc3ccccc3)N=C(c3ccc(OCCCO)cc3)O[C@H]2c2ccccc21`, the composite z-score in [1] stood at 1.02; in [2], 0.22; in experiment [3] it was 0.0714; in experiment [4], 0.0096; in [5] it was 0.895; in [6], 0.14. In addition, the results for the composite z-score in experiment [7], in [9] and in experiment [10] were 1.14, 0.691 and -0.132, respectively. In addition, in [8], the z-score is -2.86 (inactive).
